Inconclusive results are not listed. Activity calls are given as the source filed them. Calls follow the shape of the dose curve; as a rule, active = well fitted inhibition curve with a large enough effect; inconclusive = small, poorly fitted or top-dose-only effect; inactive = flat fitted curve, though single readings scatter.
Key:
Test in all cases: qHTS profiling for inhibitors of Plasmodium falciparum proliferation (AID 504749); also: nearly all actives have a fitted effect of over 60% in size
Settings in all cases: P. falciparum in erythrocytes, SYBR Green DNA, 72 h; series mostly up to 28.7 µM
CP201 = system: CP201
Method in brief: (§1)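 Three-day growth assay of blood-stage parasites in erythrocytes (0.3% parasitemia, 2.5% hematocrit) at 37 C, 5% CO2, quantified by SYBR Green DNA staining after overnight detergent lysis.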

CP203 = system: CP203
Method in brief: as §1

CP211 = system: CP211
Method in brief: as §1

CP215 = system: CP215
Method in brief: as §1

CP217 = system: CP217
Method in brief: as §1

CP237 = system: CP237
Method in brief: as §1

CP238 = system: CP238
Method in brief: as §1

CP247 = system: CP247
Method in brief: as §1

CP250 = system: CP250
Method in brief: as §1

CP252 = system: CP252
Method in brief: as §1

Measured: Potency
Potency is read from the fitted curve at half-maximal effect.

CN(C)C=Nc1c(I)cc(I)c(CCC(=O)O)c1I
inactive: CP201 | CP203 | CP211 | CP215 | CP217 | CP237 | CP238 | CP247 | CP250 | CP252

Cc1ccc(S(=O)(=O)O)cc1C
inactive: CP201 | CP203 | CP211 | CP215 | CP217 | CP237 | CP238 | CP247 | CP250 | CP252

Cc1ncc(COP(=O)(O)O)c(CN)c1O
inactive: CP201 | CP203 | CP211 | CP215 | CP217 | CP237 | CP238 | CP250 | CP252

OCCCNc1ccccc1
inactive: CP201 | CP203 | CP211 | CP215 | CP217 | CP237 | CP238 | CP250 | CP252

Cc1cc2nc3c(=O)[nH]c(=O)nc-3n(C[C@H](O)[C@H](O)[C@H](O)COP(=O)(O)OP(=O)(O)OC[C@H]3O[C@@H](n4cnc5c(N)ncnc54)[C@H](O)[C@@H]3O)c2cc1C
inactive: CP201 | CP203 | CP211 | CP215 | CP217 | CP237 | CP238 | CP250 | CP252

COc1ccc(/C=C/C(=O)OCCC(C)C)cc1
inactive: CP201 | CP203 | CP211 | CP215 | CP217 | CP237 | CP238 | CP247 | CP252

CC(C)(C)CC(C)(C)c1cc(Cc2cc(C(C)(C)CC(C)(C)C)cc(-n3nc4ccccc4n3)c2O)c(O)c(-n2nc3ccccc3n2)c1
inactive: CP201 | CP203 | CP211 | CP215 | CP217 | CP237 | CP238 | CP247 | CP250 | CP252

CCCCC[C@H](O)/C=C/[C@H]1[C@H](O)CC(=O)[C@@H]1C/C=C\CCCC(=O)O
inactive: CP201 | CP203 | CP211 | CP215 | CP217 | CP237 | CP238 | CP247 | CP250 | CP252

CCN(CC)CCC(=O)N1c2ccccc2Sc2ccc(C(F)(F)F)cc21
inactive: CP201 | CP203 | CP211 | CP215 | CP217 | CP237 | CP238 | CP250 | CP252

CC(=O)Oc1cc(C(F)(F)F)ccc1C(=O)O
inactive: CP201 | CP203 | CP211 | CP215 | CP217 | CP237 | CP238 | CP247 | CP250 | CP252

COc1ccccc1N1CCN(CCCC(=O)c2ccc(F)cc2)CC1
inactive: CP201 | CP203 | CP211 | CP215 | CP217 | CP237 | CP238 | CP247 | CP250 | CP252

COc1ccc(C(=O)CCC(=O)O)c2ccccc12
inactive: CP201 | CP203 | CP211 | CP215 | CP217 | CP237 | CP238 | CP250 | CP252

O=C1CCC(=O)N1CO
inactive: CP201 | CP203 | CP211 | CP215 | CP217 | CP237 | CP238 | CP247 | CP250 | CP252

CCCCC
inactive: CP201 | CP203 | CP211 | CP215 | CP217 | CP237 | CP238 | CP247 | CP250 | CP252

NC(=O)C1c2ccccc2CCc2ccccc21
inactive: CP201 | CP203 | CP211 | CP215 | CP217 | CP237 | CP238 | CP250 | CP252

CCCCCc1ccc(C)cc1O
inactive: CP201 | CP203 | CP211 | CP215 | CP217 | CP237 | CP238 | CP250 | CP252

CCOC(=S)SSC(=S)OCC
inactive: CP201 | CP203 | CP211 | CP215 | CP217 | CP237 | CP238 | CP250 | CP252

CCCCCCCCCCCCCC(=O)OCC(COP(=O)([O-])OCC[N+](C)(C)C)OC(=O)CCCCCCCCCCCCC (configuration not stated)
inactive: CP201 | CP203 | CP211 | CP215 | CP217 | CP237 | CP238 | CP247 | CP250 | CP252

CC/C=C\C/C=C\C/C=C\C/C=C\C/C=C\C/C=C\CCC(=O)O
inactive: CP201 | CP203 | CP211 | CP215 | CP217 | CP237 | CP238 | CP247 | CP250 | CP252

CN1c2c(nc(N)[nH]c2=O)NCC1CNc1ccc(C(=O)NC(CCC(=O)O)C(=O)O)cc1 (configuration not stated)
inactive: CP201 | CP203 | CP211 | CP215 | CP217 | CP237 | CP238 | CP247 | CP250 | CP252

CC/C=C\C/C=C\C/C=C\C/C=C\C/C=C\CCCC(=O)O
inactive: CP201 | CP203 | CP211 | CP215 | CP217 | CP237 | CP238 | CP250 | CP252

FC(F)(F)COCC(F)(F)F
inactive: CP201 | CP203 | CP211 | CP215 | CP217 | CP237 | CP238 | CP247 | CP250 | CP252

O=C(O)c1ccc(OCCn2ccnc2)cc1
inactive: CP201 | CP203 | CP211 | CP215 | CP217 | CP237 | CP238 | CP247 | CP250 | CP252

NCC(O)CC(=O)O (configuration not stated)
inactive: CP201 | CP203 | CP211 | CP215 | CP217 | CP237 | CP238 | CP247 | CP250 | CP252

COC(=O)c1ccccc1O
inactive: CP201 | CP203 | CP211 | CP215 | CP217 | CP237 | CP238 | CP247 | CP250 | CP252

Cc1ccccn1
inactive: CP201 | CP203 | CP211 | CP215 | CP217 | CP237 | CP238 | CP247 | CP250 | CP252

C[C@H](O)CN(C)C
inactive: CP201 | CP203 | CP211 | CP215 | CP217 | CP237 | CP238 | CP247 | CP250 | CP252

Cc1ccc(C(C)(C)c2ccc(C)cc2)cc1
inactive: CP201 | CP203 | CP211 | CP215 | CP217 | CP237 | CP238 | CP247 | CP250 | CP252

CC(=O)Oc1cccc(C(=O)O)c1OC(C)=O
inactive: CP201 | CP203 | CP211 | CP215 | CP217 | CP237 | CP238 | CP247 | CP250 | CP252

CCCCCCCCCCCCCCCCCC(=O)OCC(C)O (configuration not stated)
inactive: CP201 | CP203 | CP211 | CP215 | CP217 | CP237 | CP238 | CP247 | CP250 | CP252

CC12CCC(C1)C(C)(C)C2=O (configuration not stated)
inactive: CP201 | CP211 | CP215 | CP217 | CP237 | CP238 | CP247 | CP250 | CP252

N#Cc1ccc2c(c1)N(CCCN1CCC(O)CC1)c1ccccc1S2
inactive: CP217 | CP252

NC(N)=NCC1COc2ccccc2O1 (configuration not stated)
inactive: CP201 | CP203 | CP217 | CP237 | CP238 | CP250 | CP252

CNC(=O)[C@H](Cc1c[nH]c2ccccc12)NC(=O)[C@@H](CC(=O)NO)CC(C)C
inactive: CP201 | CP252

Cn1cc(NC(=O)c2cc(NC(=O)c3cc(NC=O)cn3C)cn2C)cc1C(=O)NCCC(=N)N
active: CP203 12 µM | CP217 7.08 µM | CP237 8.91 µM | CP238 11.2 µM | CP247 6.31 µM | CP250 7.94 µM | CP252 8.91 µM

CN1CCc2c(c3ccccc3n2Cc2ccccc2)C1
inactive: CP201 | CP217 | CP238 | CP247 | CP250 | CP252
active: CP237 5.01 µM

COc1ccc(-c2noc(CC(=O)O)c2-c2ccc(OC)cc2)cc1
inactive: CP201 | CP211 | CP215 | CP217 | CP237 | CP238 | CP247 | CP250 | CP252

COc1ccc2nc(NC(=O)Nc3ccccc3)sc2c1
inactive: CP201 | CP217 | CP237 | CP238 | CP250 | CP252

CCCCCCCCCCCCCCCCOCCOCCOCCOCCOCCOCCOCCOCCOCCOCCOCCOCCOCCOCCOCCOCCOCCOCCOCCOCCO
active: CP237 7.08 µM

CC(=O)[O][Al][O]C(C)=O
inactive: CP201 | CP215 | CP217 | CP237 | CP238 | CP247 | CP250 | CP252

O=C(O[C@H]1CN2CCC1CC2)N1CCc2ccccc2[C@@H]1c1ccccc1
inactive: CP201 | CP203 | CP217 | CP238 | CP250 | CP252

N[C@@H](Cc1cc(I)c(Oc2ccc(O)c(I)c2)c(I)c1)C(=O)O
inactive: CP201 | CP211 | CP238

CCOc1cc(-c2nccc3cc(OC)c(OC)cc23)cc(OCC)c1OCC
inactive: CP238

O=c1n(CC2CO2)c(=O)n(CC2CO2)c(=O)n1CC1CO1 (configuration not stated)
inactive: CP201 | CP211 | CP215 | CP217 | CP238

NC(=S)N=Nc1ccc(NN=C(N)N)cc1
active: CP203 12 µM | CP211 7.57 µM | CP215 7.57 µM | CP217 12.6 µM | CP237 10 µM | CP238 11.2 µM | CP247 11.2 µM | CP252 8.91 µM

CSCCC(N)C(=O)O (configuration not stated)
inactive: CP217 | CP237 | CP238 | CP247 | CP250 | CP252

CCOC(=O)c1c[nH]c2cc(OCC(C)C)c(OCC(C)C)cc2c1=O
active: CP211 0.0536 µM | CP217 0.0708 µM | CP237 0.0794 µM | CP238 0.126 µM | CP247 0.0794 µM | CP250 0.0794 µM | CP252 0.0891 µM

CSc1nc2cc(Oc3cccc(Cl)c3Cl)c(Cl)cc2[nH]1
active: CP201 10.7 µM | CP211 10.7 µM | CP215 9.53 µM | CP217 3.98 µM | CP237 11.2 µM | CP238 8.91 µM | CP247 3.16 µM | CP250 2.24 µM | CP252 3.16 µM

CC[C@H]1OC(=O)[C@H](C)[C@@H](O[C@H]2C[C@@](C)(OC)[C@@H](O)[C@H](C)O2)C(C)[C@@H](O[C@@H]2O[C@H](C)C[C@H](N(C)C)[C@@H]2O)[C@](C)(OC)C[C@@H](C)C(=O)[C@H](C)[C@@H](O)[C@]1(C)O (some centres not stated)
active: CP237 7.94 µM
inactive: CP201 | CP203 | CP238 | CP247 | CP252

CN(C)CCC=C1c2ccccc2C(C)(C)c2ccccc21
inactive: CP238 | CP247

CC(C)C1=CC2=CC[C@@H]3[C@](C)(CCC[C@@]3(C)C(=O)O)[C@H]2CC1
inactive: CP217 | CP237 | CP238 | CP247 | CP250 | CP252

O=C1NCCN1c1ncc([N+](=O)[O-])s1
inactive: CP203 | CP211 | CP215 | CP217 | CP237 | CP238 | CP247 | CP250 | CP252

C#C[C@]1(O)CC[C@@H]2[C@H]3CCC4=CC(=O)CC[C@H]4[C@H]3C(=C)C[C@@]21CC
inactive: CP238 | CP250 | CP252
active: CP201 0.478 µM | CP211 0.478 µM | CP215 0.478 µM
